# Reference: publication PMC7862700, “An all-to-all approach to the identification of sequence-specific readers for epigenetic DNA modifications on cytosine”
# Experiments:
# Test in all cases: DAPPL (digital affinity profiling via proximity ligation, sequencing); 10 mM Tris-HCl pH 7.5, 50 mM NaCl, 1 mM DTT, 4% glycerol, room temperature, 30 min; GST-TFs on glutathione beads, 16-mer random dsDNA library, 0.1% formaldehyde crosslink after washing; high values mean tight binding
# [1] = target: T1, ELK1 (Homo sapiens, UniProt P19419 1-428); settings: protein: recombinant; tags: N-terminal GST; dsDNA, one strand shown
# T1 sequence: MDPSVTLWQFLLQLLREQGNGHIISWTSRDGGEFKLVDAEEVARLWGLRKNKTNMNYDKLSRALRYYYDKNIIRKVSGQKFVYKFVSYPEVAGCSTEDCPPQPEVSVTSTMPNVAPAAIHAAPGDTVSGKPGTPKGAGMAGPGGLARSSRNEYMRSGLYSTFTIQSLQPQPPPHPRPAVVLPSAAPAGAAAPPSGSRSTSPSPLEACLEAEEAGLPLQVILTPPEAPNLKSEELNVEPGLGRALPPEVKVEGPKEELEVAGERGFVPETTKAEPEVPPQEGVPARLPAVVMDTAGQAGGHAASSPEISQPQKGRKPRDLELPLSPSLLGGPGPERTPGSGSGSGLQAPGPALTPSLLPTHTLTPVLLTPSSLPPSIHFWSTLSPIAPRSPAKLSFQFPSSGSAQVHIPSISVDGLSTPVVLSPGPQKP
# How it was run: (§1)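 After expression in yeast as GST fusions, human transcription factors were bound to glutathione beads, DNA-barcoded and mixed with a tag-only sample. The pools were incubated with 200 nmole of a 16-mer random double-stranded DNA library in Tris/NaCl/DTT/glycerol buffer (30 min, room temperature), washed and crosslinked with 0.1% formaldehyde. Proximity ligation with BsaI/T4 ligase ran for 1 h at 37 °C, before PCR amplification and sequencing on an Illumina NextSeq500. Binding signal is a hexamer's read frequency for a factor divided by its frequency for the tag-only sample.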
# [2] = target: T2, GABPA (Homo sapiens, UniProt Q06546 1-454); settings: protein: recombinant; tags: N-terminal GST; dsDNA, one strand shown
# T2 sequence: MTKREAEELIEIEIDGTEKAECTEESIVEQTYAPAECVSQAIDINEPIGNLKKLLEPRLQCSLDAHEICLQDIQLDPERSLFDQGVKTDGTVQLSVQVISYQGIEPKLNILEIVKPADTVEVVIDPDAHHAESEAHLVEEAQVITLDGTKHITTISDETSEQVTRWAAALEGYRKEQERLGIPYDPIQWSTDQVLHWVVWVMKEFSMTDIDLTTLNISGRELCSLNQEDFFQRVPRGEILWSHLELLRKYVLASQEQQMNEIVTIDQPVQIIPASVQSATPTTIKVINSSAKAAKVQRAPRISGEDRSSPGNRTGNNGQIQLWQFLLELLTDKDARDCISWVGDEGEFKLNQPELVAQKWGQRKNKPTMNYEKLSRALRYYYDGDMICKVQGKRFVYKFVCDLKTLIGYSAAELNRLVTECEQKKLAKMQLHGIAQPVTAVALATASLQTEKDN
# How it was run: as §1
# [3] = target: ELF1 (Homo sapiens, UniProt P32519 1-619); settings: protein: recombinant; tags: N-terminal GST; dsDNA, one strand shown
# Sequence of ELF1 (P32519 whole entry): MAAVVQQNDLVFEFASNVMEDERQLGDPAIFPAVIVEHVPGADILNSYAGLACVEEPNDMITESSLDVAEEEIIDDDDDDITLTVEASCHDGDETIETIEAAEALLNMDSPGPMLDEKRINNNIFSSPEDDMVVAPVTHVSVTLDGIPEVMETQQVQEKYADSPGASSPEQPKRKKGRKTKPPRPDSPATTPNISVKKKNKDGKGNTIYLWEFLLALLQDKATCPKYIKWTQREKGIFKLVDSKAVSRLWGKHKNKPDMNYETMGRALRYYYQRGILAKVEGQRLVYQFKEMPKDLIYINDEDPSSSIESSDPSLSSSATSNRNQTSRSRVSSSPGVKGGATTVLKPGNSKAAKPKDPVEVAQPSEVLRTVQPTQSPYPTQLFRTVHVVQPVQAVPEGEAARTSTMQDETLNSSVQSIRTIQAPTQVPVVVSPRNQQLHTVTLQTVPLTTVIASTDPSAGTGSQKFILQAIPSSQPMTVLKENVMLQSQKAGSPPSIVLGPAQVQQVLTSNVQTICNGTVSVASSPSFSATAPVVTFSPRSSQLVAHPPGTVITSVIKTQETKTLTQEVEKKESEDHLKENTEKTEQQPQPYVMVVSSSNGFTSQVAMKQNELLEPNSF
# How it was run: as §1
# [4] = target: T3, EHF (Homo sapiens, UniProt Q9NZC4 1-300); settings: protein: recombinant; tags: N-terminal GST; dsDNA, one strand shown
# T3 sequence: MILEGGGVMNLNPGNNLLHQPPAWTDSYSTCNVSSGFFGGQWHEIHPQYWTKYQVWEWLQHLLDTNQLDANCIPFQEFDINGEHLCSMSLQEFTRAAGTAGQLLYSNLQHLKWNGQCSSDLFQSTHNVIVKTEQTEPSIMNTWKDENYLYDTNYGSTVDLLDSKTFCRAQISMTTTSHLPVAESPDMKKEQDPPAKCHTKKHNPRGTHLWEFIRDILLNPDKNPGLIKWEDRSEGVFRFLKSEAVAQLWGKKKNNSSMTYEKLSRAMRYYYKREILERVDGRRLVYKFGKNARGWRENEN
# How it was run: as §1
# [5] = target: T4, FEV (Homo sapiens, UniProt Q99581 1-238); settings: protein: recombinant; tags: N-terminal GST; dsDNA, one strand shown
# T4 sequence: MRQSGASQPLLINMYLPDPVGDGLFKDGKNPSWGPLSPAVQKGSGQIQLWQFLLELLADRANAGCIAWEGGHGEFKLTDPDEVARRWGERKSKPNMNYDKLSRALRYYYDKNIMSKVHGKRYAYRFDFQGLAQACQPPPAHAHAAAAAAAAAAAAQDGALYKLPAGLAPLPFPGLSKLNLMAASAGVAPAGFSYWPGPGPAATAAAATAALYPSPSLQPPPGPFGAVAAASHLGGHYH
# How it was run: as §1
# [6] = target: HSF1 (Homo sapiens, UniProt Q00613 1-529); settings: protein: recombinant; tags: N-terminal GST; chain copies: 3; dsDNA, one strand shown
# Sequence of HSF1 (Q00613 whole entry): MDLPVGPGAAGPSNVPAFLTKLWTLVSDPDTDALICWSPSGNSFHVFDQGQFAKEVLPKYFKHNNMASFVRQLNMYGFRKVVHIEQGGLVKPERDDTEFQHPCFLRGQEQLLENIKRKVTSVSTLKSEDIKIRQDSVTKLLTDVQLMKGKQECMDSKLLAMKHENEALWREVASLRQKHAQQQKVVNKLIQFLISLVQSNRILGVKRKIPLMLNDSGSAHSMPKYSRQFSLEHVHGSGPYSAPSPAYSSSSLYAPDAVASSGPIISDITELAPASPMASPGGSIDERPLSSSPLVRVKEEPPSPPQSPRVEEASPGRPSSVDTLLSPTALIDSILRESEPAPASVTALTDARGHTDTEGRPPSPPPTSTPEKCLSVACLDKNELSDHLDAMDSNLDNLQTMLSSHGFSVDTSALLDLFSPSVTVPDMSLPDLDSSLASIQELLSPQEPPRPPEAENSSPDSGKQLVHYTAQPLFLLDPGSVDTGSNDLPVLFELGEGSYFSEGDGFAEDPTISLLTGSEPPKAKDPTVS
# How it was run: as §1
# [7] = target: T5, SPIC (Homo sapiens, UniProt Q8N5J4 1-248); settings: protein: recombinant; tags: N-terminal GST; dsDNA, one strand shown
# T5 sequence: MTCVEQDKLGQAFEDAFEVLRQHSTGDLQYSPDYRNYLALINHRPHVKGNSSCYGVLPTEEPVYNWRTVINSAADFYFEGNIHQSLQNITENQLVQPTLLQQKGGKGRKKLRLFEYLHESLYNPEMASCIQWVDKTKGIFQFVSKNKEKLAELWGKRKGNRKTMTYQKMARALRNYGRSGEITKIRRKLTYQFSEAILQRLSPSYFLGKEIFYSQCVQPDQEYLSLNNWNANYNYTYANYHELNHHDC
# How it was run: as §1
# [8] = target: ELF4 (Homo sapiens, UniProt Q99607 1-663); settings: protein: recombinant; tags: N-terminal GST; dsDNA, one strand shown
# Sequence of ELF4 (Q99607 whole entry): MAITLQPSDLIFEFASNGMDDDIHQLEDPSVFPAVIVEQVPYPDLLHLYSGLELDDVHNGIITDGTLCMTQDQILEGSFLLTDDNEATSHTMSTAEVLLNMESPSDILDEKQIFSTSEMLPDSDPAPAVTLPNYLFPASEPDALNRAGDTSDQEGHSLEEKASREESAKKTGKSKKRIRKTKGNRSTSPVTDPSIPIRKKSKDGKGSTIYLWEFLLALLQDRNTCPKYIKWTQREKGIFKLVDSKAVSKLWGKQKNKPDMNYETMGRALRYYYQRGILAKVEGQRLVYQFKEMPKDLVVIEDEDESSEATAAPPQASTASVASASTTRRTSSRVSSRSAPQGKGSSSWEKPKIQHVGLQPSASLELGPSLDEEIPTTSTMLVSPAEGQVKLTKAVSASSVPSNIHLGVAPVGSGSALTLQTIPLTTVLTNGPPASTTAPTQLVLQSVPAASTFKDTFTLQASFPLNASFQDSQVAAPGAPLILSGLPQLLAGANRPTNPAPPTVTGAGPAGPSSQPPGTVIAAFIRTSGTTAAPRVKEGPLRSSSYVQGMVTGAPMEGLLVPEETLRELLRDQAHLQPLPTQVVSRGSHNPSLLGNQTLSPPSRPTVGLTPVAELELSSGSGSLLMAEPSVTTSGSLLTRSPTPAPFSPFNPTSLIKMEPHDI
# How it was run: as §1
# [9] = target: T6, ETV2 (Homo sapiens, UniProt O00321 1-342); settings: protein: recombinant; tags: N-terminal GST; dsDNA, one strand shown
# T6 sequence: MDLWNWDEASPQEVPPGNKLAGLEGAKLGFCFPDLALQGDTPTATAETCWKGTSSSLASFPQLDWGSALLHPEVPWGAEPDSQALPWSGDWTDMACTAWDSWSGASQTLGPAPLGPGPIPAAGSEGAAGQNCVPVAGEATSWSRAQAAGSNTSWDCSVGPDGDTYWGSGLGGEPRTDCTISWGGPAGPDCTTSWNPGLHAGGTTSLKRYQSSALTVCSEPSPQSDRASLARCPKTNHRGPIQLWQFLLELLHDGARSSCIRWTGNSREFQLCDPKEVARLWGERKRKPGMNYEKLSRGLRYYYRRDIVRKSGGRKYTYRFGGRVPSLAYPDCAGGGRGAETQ
# How it was run: as §1
# [10] = target: T7, ELF3 (Homo sapiens, UniProt P78545 1-371); settings: protein: recombinant; tags: N-terminal GST; dsDNA, one strand shown
# T7 sequence: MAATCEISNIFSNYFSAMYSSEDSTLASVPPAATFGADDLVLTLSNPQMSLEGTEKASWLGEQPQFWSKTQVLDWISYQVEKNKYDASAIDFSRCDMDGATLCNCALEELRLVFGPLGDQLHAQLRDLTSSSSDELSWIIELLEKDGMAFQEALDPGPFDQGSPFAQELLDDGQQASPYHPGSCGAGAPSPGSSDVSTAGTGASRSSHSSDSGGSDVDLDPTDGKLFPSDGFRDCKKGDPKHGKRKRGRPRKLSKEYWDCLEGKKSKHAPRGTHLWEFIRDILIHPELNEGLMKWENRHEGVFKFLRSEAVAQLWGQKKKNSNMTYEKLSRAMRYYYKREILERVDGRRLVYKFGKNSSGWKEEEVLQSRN
# How it was run: as §1
# [11] = target: ETV1 (Homo sapiens, UniProt P50549 1-477); settings: protein: recombinant; tags: N-terminal GST; dsDNA, one strand shown
# Sequence of ETV1 (P50549 whole entry): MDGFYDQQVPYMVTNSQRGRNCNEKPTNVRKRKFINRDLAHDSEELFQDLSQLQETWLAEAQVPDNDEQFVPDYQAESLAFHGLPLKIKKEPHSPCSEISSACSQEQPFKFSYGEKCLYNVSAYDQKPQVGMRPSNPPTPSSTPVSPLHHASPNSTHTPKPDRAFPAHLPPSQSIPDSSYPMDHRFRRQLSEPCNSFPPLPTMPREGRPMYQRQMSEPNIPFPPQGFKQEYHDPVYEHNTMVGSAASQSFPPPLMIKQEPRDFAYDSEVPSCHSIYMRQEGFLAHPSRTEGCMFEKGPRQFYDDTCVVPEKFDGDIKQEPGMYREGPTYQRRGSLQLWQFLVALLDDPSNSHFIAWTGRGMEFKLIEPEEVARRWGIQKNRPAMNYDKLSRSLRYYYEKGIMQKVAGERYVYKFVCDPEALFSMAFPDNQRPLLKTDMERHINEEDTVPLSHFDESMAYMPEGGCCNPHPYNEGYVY
# How it was run: as §1
# [12] = target: T8, ETV3 (Homo sapiens, UniProt P41162-2 1-143); settings: protein: recombinant; tags: N-terminal GST; dsDNA, one strand shown
# T8 sequence: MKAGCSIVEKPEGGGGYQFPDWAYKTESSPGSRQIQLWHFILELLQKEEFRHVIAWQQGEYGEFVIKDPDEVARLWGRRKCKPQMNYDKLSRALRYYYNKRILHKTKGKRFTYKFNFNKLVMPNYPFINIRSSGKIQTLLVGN
# How it was run: as §1
sequence,measurement,setting,value
CAGACT,binding signal,[1],"1.01 fold enrichment (6-mer frequency, TF over GST control)"
same,binding signal,[2],"1.06 fold enrichment (6-mer frequency, TF over GST control)"
same,binding signal,[3],"1.02 fold enrichment (6-mer frequency, TF over GST control)"
same,binding signal,[4],"1.05 fold enrichment (6-mer frequency, TF over GST control)"
same,binding signal,[5],"1 fold enrichment (6-mer frequency, TF over GST control)"
same,binding signal,[6],"1.06 fold enrichment (6-mer frequency, TF over GST control)"
same,binding signal,[7],"1.05 fold enrichment (6-mer frequency, TF over GST control)"
same,binding signal,[8],"1.07 fold enrichment (6-mer frequency, TF over GST control)"
same,binding signal,[9],"1.04 fold enrichment (6-mer frequency, TF over GST control)"
same,binding signal,[10],"1.04 fold enrichment (6-mer frequency, TF over GST control)"
same,binding signal,[11],"1.05 fold enrichment (6-mer frequency, TF over GST control)"
same,binding signal,[12],"1.01 fold enrichment (6-mer frequency, TF over GST control)"
